Screening results: PubChem, National Center for Advancing Translational Sciences (NCATS)
Sampled rows, rich in hits. Any-hit rate of the full collection: about 4.3%.
GLP1R inv ag: GLP-1 receptor (human) inverse agonism; P43220; HEK293 GLP-1R CRE-luciferase, luminescence, 24 h; GLP-1R form is constitutively active; Potency, µM (titrated, usually from 38.3 µM), most hits filed as inhibitors; 410,000 compounds, 1.6% hits; AID 624417; also: nearly all actives have a fitted effect of over 55% in size
Target sequence (P43220 whole entry, looked up): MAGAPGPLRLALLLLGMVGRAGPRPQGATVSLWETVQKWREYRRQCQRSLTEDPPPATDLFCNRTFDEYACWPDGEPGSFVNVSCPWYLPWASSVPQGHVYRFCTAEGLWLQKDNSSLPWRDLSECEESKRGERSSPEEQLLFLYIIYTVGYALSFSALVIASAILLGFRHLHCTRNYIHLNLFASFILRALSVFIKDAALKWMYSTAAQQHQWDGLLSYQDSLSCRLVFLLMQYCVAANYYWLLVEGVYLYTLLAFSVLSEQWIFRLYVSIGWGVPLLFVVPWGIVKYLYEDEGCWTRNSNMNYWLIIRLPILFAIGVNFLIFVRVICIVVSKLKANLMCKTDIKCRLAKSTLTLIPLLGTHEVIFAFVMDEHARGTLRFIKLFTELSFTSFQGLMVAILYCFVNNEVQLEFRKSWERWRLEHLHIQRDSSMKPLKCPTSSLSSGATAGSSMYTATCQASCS
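Using stably transfected HEK293 (constitutively active GLP-1R, cAMP-luciferase reporter), compounds were incubated 24 hr and luciferase measured by luminescence.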
D3 ag: activates the human D3 dopamine receptor | max activation, % | D3R DiscoveRx beta-arrestin cells, luminescence, 90 min | 410,000 compounds, 0.58% hits | P35462 | AID 652048; in the data active = max activation above about 30%
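Cells at 1500/well, incubated overnight, then treated with pinned compounds (dopamine as control) for 90 min at 37 degrees C. DiscoveRx reagent added for 30 - 60 minutes at room temperature; luminescence read.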
GLP1R ag: GLP-1 receptor (human) agonism; AID 624172; Potency, µM (titrated, usually from 45.6 µM), most hits filed as activators; HEK293 GLP-1R CRE-luciferase, luminescence, 4-6 h; cells express a hypersensitive GLP-1R form; 380,000 compounds, 0.007% hits; P43220
D3 antag: blocks the human D3 dopamine receptor; D3R cells, DiscoveRx beta-arrestin luminescence, antagonist mode; hits give low values; max response, negative = inhibition, %; 360,000 compounds, 2.5% hits; AID 652054; in the data active = max response below about -50%; inconclusive = no clear call, values can overlap the other calls
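Cells expressing the human receptor were seeded at 1500 cells/well, incubated overnight at 37 degrees C in 5% CO2, then exposed to library compounds with dopamine controls for 90 minutes at 37 degrees C before luminescent detection.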
Numbers stand for hits; – = inactive; ? = inconclusive; · = no result given; ! = not active in a repeat. Unless noted, calls follow the shape of the dose curve; as a rule, active = well fitted curve in the direction sought with a large enough effect; inconclusive = small, poorly fitted or top-dose-only effect, or another doubt; inactive = no such curve, though single readings can be large; an effect the other way counts as inactive or inconclusive.

SMILES	GLP1R inv ag	D3 ag	GLP1R ag	D3 antag
COc1cccc(C(C(=O)NC2CCCC2)N2CCN(c3cc(C)ccc3C)CC2)c1OC (centres undefined)	8.91µM	–	·	–
CCOC(=O)c1c(C)[nH]c(C(=O)COC(=O)C2(C)CC2(Cl)Cl)c1C (centres undefined)	–	45.3	–	–
CC(=C/c1ccccc1)/C=N/n1c(-c2ccco2)n[nH]c1=S	–	–	–	–
CC1(C)Cc2c(cnn2-c2ccc(F)cc2)C(NC(=O)C2=NNC(=O)CC2)C1 (centres undefined)	–	–	–	–
CS(=O)(=O)c1nc(-c2ccc(F)cc2)cc(C(F)(F)F)n1	?	–	–	-79
COc1ccc(N2CCN(Cc3cc4c(cc3Br)OCCO4)CC2)cc1	?	–	–	–
O=C(c1cccc(C(F)(F)F)c1)C1CCCN(Cc2cccn2-c2ncccn2)C1 (centres undefined)	?	–	–	-54
Cc1ccc(Cl)cc1-n1ncc2c(NCCc3ccccc3)ncnc21	?	–	·	·
Cc1ccc(P(=O)(O)c2ccc(C)cc2)cc1	–	–	–	–
CCC1Nc2ncnc(N3CCCCC3)c2N(Cc2ccc(Cl)cc2)C1=O (centres undefined)	10µM!	–	–	-64.8!
COC(=O)C1CCN(C(=O)Nc2ccccc2)CC1	–	–	–	–
O=C(CN(c1ccc(Cl)cc1)S(=O)(=O)c1ccccc1)N/N=C/c1ccco1	?	–	–	–
CC1CCCC(NC(=O)c2cccc(S(=O)(=O)NCc3ccccc3)c2)C1C (centres undefined)	11µM	–	–	–
Cc1cc(=O)oc2cc(OCC(O)CN3CCN(c4ccccc4)CC3)ccc12 (centres undefined)	?	37	–	–
CCOC(=O)CN1C(=O)NC2(CCCc3ccccc32)C1=O (centres undefined)	–	–	–	-68.4
O=C(Nc1nccs1)C12CC3CC(C1)CC(C(=O)Nc1nccs1)(C3)C2	4.5µM	–	–	–
CCc1ccc(NC(=O)CN2C(=O)C(c3ccc(Cl)cc3)=NC23CCCCC3)cc1	11µM	–	·	·
Cc1ccc(NC(=O)CCC(=O)N/N=C/c2cc([N+](=O)[O-])ccc2O)cc1	?	–	–	–
CCOC(=O)c1ccc2ncc3c(-c4ccccc4)nn(-c4ccc(F)c(Cl)c4)c3c2c1	–	–	–	·
CC1=NN(C(N)=S)C(=O)C1N=Nc1ccccc1O (centres undefined)	–	–	–	–
COC(=O)C1=C(CS(=O)(=O)c2cc(Cl)ccc2OC)NC(=O)NC1c1ccccc1 (centres undefined)	–	–	–	·
O=C(NCc1cccc(Cl)c1)C1Cc2c(-c3cccc(F)c3)ccnc2O1 (centres undefined)	?	–	–	–
Cc1oc(-c2ccc(C(=O)NCc3ccccc3)cc2)nc1CN1CCc2ccccc21	10µM	–	·	·
c1ccc(-c2csc(Nc3ccccn3)n2)cc1	10µM	–	–	–
CCOC(=O)C(=Cc1ccc(Br)cc1)C(=O)OCC	?	–	–	-107.9
SMILES	GLP1R inv ag	D3 ag	GLP1R ag	D3 antag
CC(C)c1ccc(S(=O)(=O)c2cn(CC(=O)Nc3ccc(F)cc3)c3ccccc3c2=O)cc1	–	–	–	·
Clc1ccc(N2CCN(Cc3ccc(Br)o3)CC2)cc1	?	–	–	-52
CCCCNC(=O)CO/N=C(\C)c1cc2ccccc2o1	–	–	–	–
CCN(CC)CCCNC(=O)c1oc2ccc(S(=O)(=O)N3CC(C)CC(C)C3)cc2c1C (centres undefined)	1.41µM	–	–	–
Cc1ccc(-c2c(C(=O)NCCc3ccc(Cl)cc3)oc(=O)c3ccccc23)cc1	4.5µM	–	–	·
CC1CCCC(C)N1/N=C/c1cc(Br)cc(Br)c1O (centres undefined)	–	–	–	-62
Cc1ccc(CN2C(=O)CN(C3CCC(C)CC3)C(=O)C2c2ccc(F)cc2)cc1 (centres undefined)	–	–	·	·
O=[N+]([O-])c1cc(-c2nc(-c3ccccc3)no2)ccc1NC1CCCCC1	–	–	·	·
CCOC(=O)c1cccc(NC(=O)COc2ccc3c(C)cc(=O)oc3c2)c1	–	–	·	·
Fc1ccccc1CN1CCC(Cc2ccccc2)CC1	?	–	–	-79.3
O=C(Nc1ccc(-c2nc3ccccc3o2)cc1)c1ccc(N2CCOCC2)c([N+](=O)[O-])c1	–	–	–	–
Cc1ccc(C2(C)NC(=O)N(CC(=O)N3CCN(S(=O)(=O)c4ccc(Cl)s4)CC3)C2=O)cc1 (centres undefined)	?	–	–	–
COc1ccccc1/C=C/CN1CCN(c2ccccc2)CC1	–	–	–	-64.0
CSCCC(NC(=O)c1ccc(Cl)cc1Cl)C(=O)NCc1ccncc1 (centres undefined)	–	–	–	–
CC(C)NC(=S)N(C)C1(c2ccccc2Cl)CCCCC1=O (centres undefined)	–	–	–	–
CSc1ccc(CN(C)C(=O)C23CC4CC(CC(Cl)(C4)C2)C3)cc1	10µM	–	–	–
O=C(Cn1cc(S(=O)(=O)Cc2cccc(Cl)c2)c2ccccc21)Nc1ccccc1Cl	–	–	·	·
Oc1ccccc1C1=NOC(O)(C(F)F)C1 (centres undefined)	–	–	–	-66.2
COc1cc(/C=N/NS(=O)(=O)c2ccc(C)cc2)ccc1OCc1ccc(C(=O)O)cc1	2.82µM	–	–	–
Cc1oc(-c2ccc(F)cc2F)nc1CN1CCN(C(=O)c2ccco2)CC1	–	–	–	–
Cc1ccc(P(=O)(c2ccc(C)cc2)[C@@H](NC(c2ccccc2)c2ccccc2)c2ccccc2)cc1	?	–	–	-109
O=C(Nc1c(C(=O)Nc2ccc(F)cc2)oc2ccccc12)c1cc2ccccc2o1	–	–	–	·
COc1ccc(-c2nc(CN3CCN(C(=O)c4ccco4)CC3)c(C)o2)c(F)c1	–	35	–	–
COc1ccc(NC(=O)CN(C)C(=O)c2cccc(S(=O)(=O)N3CC4(C)CC3CC(C)(C)C4)c2)cc1 (centres undefined)	11.2µM	–	–	–
CCN1C(C(=O)c2ccccc2)=C(OC(=O)c2ccc(OC)cc2)c2ccccc2S1(=O)=O	?	–	·	·
SMILES	GLP1R inv ag	D3 ag	GLP1R ag	D3 antag
CCOc1ccc(CNC(=O)CCC(=O)N2CC(C)Sc3ccccc32)cc1 (centres undefined)	?	–	·	·
O=C(CCN1C(=O)/C(=C\c2ccccc2)SC1=S)N1CCOCC1	–	–	–	–
CN1CCN(C(c2ccccc2Cl)c2sc3nc(-c4ccco4)nn3c2O)CC1 (centres undefined)	–	–	·	·
Cc1ccc(OCC(=O)Nc2cccc(OCc3cc(=O)n4ccccc4n3)c2)cc1C	–	–	·	·
C=C1C(=O)O[C@@H]2[C@@H]1CC/C(C)=C\CC[C@@]1(C)O[C@H]21	·	·	–	·
CN(C)CCCN1c2ccccc2Sc2ccccc21	?	–	–	-105.4
